Screening data: PubChem BioAssay, National Center for Advancing Translational Sciences (NCATS)
Pf Dd2 growth: inhibitors of Plasmodium falciparum Dd2 growth | P. falciparum Dd2 growth, SYBR Green, 72 h | AID 1347417 | 120,000 compounds, 4.3% hits | Potency, µM (highest dose often 28.9 µM), most hits filed as inhibitors; active means well fitted inhibition curve with a large enough effect; further: nearly all actives have a fitted effect of over 65% in size
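Infected erythrocytes (Dd2, 0.3% parasitemia, 2.5% hematocrit final) are added to compound in RPMI-1640/Albumax II medium, grown 72 h at 37C in low oxygen, then lysed with saponin/Triton-X containing SYBR Green and read by fluorescence.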
Of the large screens only hits and unclear results are named; the others gave an inactive call. Only a selection was taken, and hits are over-represented in it overall.

CCc1ccc(NC(=O)Cn2ccn3nc(-c4ccc(F)cc4)c(CO)c3c2=O)cc1	none
CC(C)(C)OC(=O)N1CCC(c2c(C(=O)NCc3ccco3)cnn2-c2ccc(F)cc2)CC1	Pf Dd2 growth 7.9µM
CC1CCN(C(=O)c2cnn(-c3ccc(Cl)cc3)c2C2CCN(C(=O)OC(C)(C)C)CC2)CC1	none
CC(=O)Nc1cc(-c2cc(C(=O)NCc3cc(C)on3)c3c(c2)N(C)CCO3)ccn1	Pf Dd2 growth 7.9µM
CN1CCCn2nc(C(=O)N(C)Cc3cc(-c4cccs4)n[nH]3)cc2C1	none
COc1ccc(CNC(=O)C2CCN(S(=O)(=O)c3cccc(-c4noc(C)n4)c3)CC2)cc1	none
CCc1cccc(C)c1NC(=O)Cn1c(=O)n(-c2ccccc2)c(=O)c2c1cc(C)n2C	none
O[C@@H]1C[C@@H](c2nc(-c3ccc4c(c3)OCO4)no2)N(Cc2cccc(OC(F)(F)F)c2)C1	none
COc1cccc([S+](=O)([O-])N2CC(Oc3ccc(F)c(F)c3)C2)c1	none
NC(=O)COc1ccc(C(=O)N[C@@H]2CN(Cc3ccccn3)CCC[C@H]2O)cc1	none
CCOC(=O)c1cnc2ccc(Cl)cc2c1Nc1ccc(N2CCOCC2)cc1	Pf Dd2 growth 8.91µM
Cc1ccc(N2CCN(c3nc4ccc(C(=O)c5ccccc5)cc4n4cnnc34)CC2)c(C)c1	none
Cc1ccc(NC(=O)c2c(C)oc3ccc(O)c(CN(C)Cc4ccccc4)c23)c(C)c1	Pf Dd2 growth 1.26µM
O=C(NCC1CCN(c2cc(-c3ccccc3)[nH]n2)CC1)c1ccc[nH]c1=O	none
CCCOC(=O)c1ccc(Nc2c(C(=O)OCC)cnc3c(C)cc(Cl)cc23)cc1	none
CC1(C)CN(C(=O)c2cnc(N3CCOCC3)nc2)C[C@]1(C)O	none
COCCN1CC2(CCCN(C(=O)c3ccc(C)n(C)c3=O)C2)CCC1=O (centres undefined)	none
CCN(CCN1CCCC1)C(=O)C1CCC(=O)N(Cc2ccccc2F)C1 (centres undefined)	none
CCN1c2cc(C(=O)NCc3ccc(C)c(C)c3)ccc2C(=O)N2CCCCCC21 (centres undefined)	none
CN(Cc1cc(-c2cccs2)n[nH]1)C(=O)c1cn(CCN)nn1	none
CCCn1c(C)cnc1CC1CCN(C(=O)c2c(C)noc2C)CC1	none
CS(=O)(=O)N1CCC(C2CCN(C3CCSCC3)C2)CC1 (centres undefined)	none
COCC(=O)N[C@H]1CO[C@H]2[C@@H]1OC[C@@H]2Nc1nccc(-c2cccc(C#N)c2)n1	Pf Dd2 growth 11µM
O=C(NCc1ccnc2[nH]ccc12)c1ccccc1F	none
CC(C)c1nc2nccc(-c3ccc(F)cc3)n2n1	none
c1ccc(CC2=NOC3(CCN(CC4CCCCC4)CC3)C2)cc1	Pf Dd2 growth 3.55µM
CCN1CCN(Cc2cc3ccc(C)cc3nc2-c2ccc(OC)c(OC)c2)CC1	none
CCN(CC)Cc1cnc2c(C(=O)NC3CCCN(C(C)=O)C3)cnn2c1 (centres undefined)	none
CCOC(=O)c1ccc(N2C(=O)c3n[nH]c(C)c3C2c2ccc(C(C)(C)C)cc2)cc1 (centres undefined)	none
CN(CCc1ccccn1)C(=O)COc1ccc(NC(=O)C2CC2)cn1	none
Cc1cn(C)c(CC(=O)N2CCN(c3cccc(Cl)c3)CC2)c1C(=O)O	none
COc1ccc(C(=O)Nc2ccc3c(c2)CN(Cc2ccc(F)cc2)C(=O)C(C)O3)c(OC)c1 (centres undefined)	none
COc1ccc(C(=O)N2C[C@@H]3C[C@H](C2)c2c(NC(=O)c4ccc5c(c4)OCO5)ccc(=O)n2C3)cc1	none
COc1cccc(NC(=O)CC2Nc3cc(C)c(C)cc3NC2=O)c1 (centres undefined)	Pf Dd2 growth 2.2µM
COC[C@H]1CCCN1[C@@H]1[C@H](O)[C@H](CO)O[C@@H]1CNS(=O)(=O)c1cccs1	none
Cc1ccc(Cl)cc1N1CCN(C(=O)c2ccc(CS(=O)(=O)c3ccccc3C)o2)CC1	none
Cn1c(SCc2ccc(F)cc2)nc2ccc(C(=O)NCc3cccc(Cl)c3)cc21	Pf Dd2 growth 10µM
COc1cccc(-c2cnc3[nH]cc(CC(=O)N4CCN(C)CC4)c3c2)c1	none
CSc1cccc(Nc2ncncc2-c2nc(-c3ccccc3)no2)c1	none
CCC(=O)N1CCc2cc(Br)cc(S(=O)(=O)N3CCCC(C(=O)Nc4ccc(CC)cc4)C3)c21 (centres undefined)	none
O=C(O)Cc1cc(C2CCN(Cc3cn(-c4ccccc4)nn3)CC2)n[nH]1	none
Cc1ccc(NC(=O)c2sc3nc(-c4cccs4)ccc3c2N)cc1F	none
COc1cccc(CN2CCOC[C@H](Oc3ccc(C(F)(F)F)cn3)C2)c1	none
COc1ccc(CNC(=O)C(=O)NCC(c2ccc3c(c2)OCO3)N2CCOCC2)cc1 (centres undefined)	none
COc1cccc(N2C(=O)N(Cc3ccc(C#N)cc3)c3ccccc3S2(=O)=O)c1	none
COc1ccc(NC(=O)Cn2cc(C(=O)C3CCCCC3)c3ccccc32)cc1	none
COc1ccc(Cl)cc1C(=O)N1CCCN(c2cc(-c3ccc(Br)cc3)[nH]n2)CC1	none
CO[C@H]1C(=O)N(C(C)C)[C@H]1C1CCN(C(=O)c2cccc3[nH]ccc23)CC1	none
COc1ccc(NC(=O)C2(Cc3cccnc3)CCCCC(=O)N2)cc1F (centres undefined)	none
Cc1cc(C(=O)N2CCOC[C@H](Oc3ccc(C(F)(F)F)cc3)C2)n(C)n1	none
CCSc1ncc(-c2c(-c3ccccc3)ncn2CC[C@@H](C)CO)cn1	none
Cc1oc2ccc(O)c(CN(C)Cc3ccccc3)c2c1C(=O)Nc1ccccc1	Pf Dd2 growth 1.12µM
CCN1c2cc(C(=O)NCc3cccc(OC)c3OC)ccc2C(=O)N2CCCCCC21 (centres undefined)	none
Cc1nc(-c2c3n(c(=O)n(CC(=O)Nc4ccccc4C(F)(F)F)c2=O)CCCC3)no1	none
Cc1noc(C)c1C(=O)N1Cc2ccccc2OC2(CCN(C(=O)N(C)C)CC2)C1	none
COc1ccc(-c2cc3nc4c(c(=O)n3[nH]2)CCN(C(=O)COc2ccccc2C)C4)cc1	none
Cc1ccc(C)c(CN2C(=O)c3ccccc3Sc3ccc(C(=O)NCc4ccc5c(c4)OCO5)cc32)c1	Pf Dd2 growth 8.91µM
N#Cc1cccc(NC(=O)O[C@@H]2CO[C@H]3[C@@H]2OC[C@@H]3Nc2nccc(-c3cccc(C#N)c3)n2)c1	none
CCCCCCNC(=O)Cc1csc2nc(C)c(-c3cc(C)n(-c4cccc(C)c4)n3)c(=O)n12	Pf Dd2 growth 2µM
c1cc(CN2CCNc3cc(-c4ccsc4)ncc3C2)ccn1	none
COc1ccc(CN2C[C@@H](CO)[C@H](c3nc(C)no3)C2)cc1OC	none
c1cncc(-c2cc(-c3ccc4cn[nH]c4c3)cn3cncc23)c1	none
CC(C)(C)OC(=O)N1CCC(c2c(C(=O)Nc3ccc4c(c3)OCCO4)cnn2-c2ccccc2)CC1	Pf Dd2 growth 7.94µM
COc1ccccc1-c1cc(C(=O)NCc2cccnc2)c2cnn(C)c2n1	none
COc1ccc(C2C(C(=O)Nc3cccnc3)=C(C)Nc3nc(-c4ccccc4)nn32)cc1OC (centres undefined)	none
O=C(Nc1sc2c(c1C(=O)Nc1ccccc1Cl)CCCC2)c1ccccc1F	none
Cc1ccccc1-n1nc(C)c(CCC(=O)N(C)C(C)C)c1Oc1ccccc1F	Pf Dd2 growth 6.31µM
CCN1CCN(C(=O)C2(CCO)CCN(Cc3ccccc3)C2)CC1 (centres undefined)	none
CSc1nn(CC(=O)Nc2ccccc2F)c(N)c1S(=O)(=O)c1ccccc1	none
